Giardia killer – Small Molecules that selectively kill Giardia lamblia: qHTS; actives 0.15% (n = 340,000); activity change, % at 7.66 µM, hits read low; Giardia lamblia trophozoite viability; in the data active means activity change below about -80%; inconclusive means between about -30% and that limit;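 further: parasites exposed to compound for two days anaerobically before the ATP read; on the % scale 0 is the no-effect control and ±100 the full control effect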
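Compounds were tested on trophozoites seeded at 100 cells/well and held 48 hrs at 37 deg C anaerobically. An ATP-based luminescent kit measured the remaining live cells.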
MCF10A rereplic – A quantitative high throughput screen for small molecules that induce DNA re-replication in MCF 10a normal breast cells. actives 2.9% (n = 350,000). MCF 10A DNA re-replication, Hoechst nuclear intensity, 48 h. AID 624296, 2012. Potency, µM (top dose mostly 46.1 µM), for inactives: at the highest dose activity, positive = re-replication, most hits filed as activators; further: potency means the concentration at half of the fitted maximal effect; % of control where 0% means no effect; nearly all actives have a fitted effect of over 50% in size
KB-V1 MDR tox – qHTS assay for MDR1-selective chemotherapeutics: Primary screen using the drug-selected MDR subline cells KB-V1; KB-V1 MDR cells viability, CellTiter-Glo, 72 h; Potency, µM (series often up to 46.1 µM), usual class: cytotoxic; actives 3.4% (n = 400,000); AID 1347076, 2019; further: potency means the concentration at half of the fitted maximal effect; on the % scale 0 is the no-effect control and ±100 the full control effect; nearly all actives have a fitted effect of over 60% in size
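KB-V1, DMEM (no phenol red) + 10% FBS; cpd pin-transferred, titration series; 72 h, 37 degrees C; CellTiter-Glo, luminescence. Data normalized, curve-fit.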
S-ASM inh – Inhibitors of Secretory Acid Sphingomyelinase (S-ASM): qHTS; placental ASM, HMU-PC fluorogenic substrate, 60 min; Potency, µM (top dose mostly 57.5 µM), inactives show top-dose activity change, negative = inhibition, hits mostly inhibitors; actives 0.006% (n = 340,000); AID 504937, 2011; further: potency means the concentration at half of the fitted maximal effect
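Fluorogenic HMU-PC substrate (9 uM final) is turned over by placental ASM in 60 min at 37 C after a 10 min compound preincubation. Reaction ended by alkaline stop (pH 10), with fluorescence read at 386/447 nm.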
SW480 rerep – A quantitative high throughput screen for small molecules that induce DNA re-replication in SW480 colon adenocarcinoma cells; SW480 DNA re-replication, Hoechst DNA content imaging, 48 h; Potency, µM (series often up to 46.1 µM), inactives show at the top dose re-replication activation, actives largely listed as activators; actives 1.8% (n = 340,000); AID 624297, 2012; further: potency means the concentration at half of the fitted maximal effect; % of control where 0% means no effect; nearly all actives have a fitted effect of over 55% in size
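Readout is total intensity of Hoechst-stained nuclei, excited at 405 nm and collected at 500-530 nm. Compound treatment lasted 48 hr at 37 C in 5% CO2 before staining.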
KB-3-1 cytotox – qHTS assay for MDR1-selective chemotherapeutics: Primary screen using the parental adenocarcinoma cell KB-3-1. Potency, µM (top dose mostly 46.1 µM), hits mostly cytotoxic. actives 1.4% (n = 400,000). KB-3-1 viability, CellTiter-Glo ATP luminescence, 72 h; further: potency means the concentration at half of the fitted maximal effect; on the % scale 0 is the no-effect control and ±100 the full control effect; nearly all actives have a fitted effect of over 60% in size
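Screening of KB-3-1 cells (DMEM, 10% FBS, phenol-red free) ran from lowest to highest compound concentration; after 72 h at 37 °C viability was read luminescently and curves fitted.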
Starred values were filed as active, the others as inactive; i = inactive; ? = inconclusive; / = no result shown. In the library only some 6.9% were active in any assay of this set; here they are far more common. Unless noted, the call rests on the fitted dose curve; in most records, active means well fitted curve in the direction sought with a large enough effect; inconclusive means small, poorly fitted or top-dose-only effect, or another doubt; inactive means no such curve, though single readings can be large; an effect the other way counts as inactive or inconclusive.

SMILES	Giardia killer	MCF10A rereplic	KB-V1 MDR tox	S-ASM inh	SW480 rerep	KB-3-1 cytotox
Cc1ccc(-c2cc(C(F)(F)F)n3ncc(-c4ccc(Cl)cc4)c3n2)cc1	/	/	i	/	/	i
Cc1occc1-c1nnc(SCC(=O)Nc2ccc(F)cc2)n1Cc1ccccc1	5	?	8.2µM*	-4%	26%	?
CS(=O)(=O)c1ccc(/C=C2\C=Cc3ccccc32)cc1	/	/	i	/	/	i
CC(=O)N1CCc2c(sc3c2c(=O)n(CCc2ccccc2)c(=O)n3Cc2ccc(Cl)cc2)C1	/	/	?	/	/	21µM*
COc1ccc(C(CNC(=O)c2cc3ccccc3o2)N2CCCCC2)cc1 (configuration not stated)	6	12%	i	-1%	5%	i
Nn1c(SCC(=O)Nc2ccc3c(c2)OCO3)nnc1-c1ccccc1	1	2%	?	0%	-1%	i
O=C(N/N=C/C=C/c1ccccc1)c1n[nH]c2c1CCC2	-3	1.5µM*	1µM*	0%	2.1µM*	1.3µM*
O=C(CN(C(=O)C1CSC(=O)C1)c1cccc(F)c1)NCc1ccc2c(c1)OCO2 (configuration not stated)	1	4%	i	4%	0%	i
COc1ccc(CCNC(=O)C2CCN(Cc3nc(-c4ccccc4C)oc3C)CC2)cc1OC	-15	22%	7.3µM*	4%	2%	?
COC(=O)C1=C(C)NC(C)=C([N+](=O)[O-])[C@H]1c1ccccc1C(F)(F)F	/	/	i	/	/	i
Cc1cccn2c(=O)c3cc(C(=O)NCC4CCCO4)c(=N)n(C4CCCCC4)c3nc12 (configuration not stated)	13	18µM*	i	i	18µM*	i
Fc1ccc(-c2nc3ccc(Br)cn3c2Cc2ccccc2)cc1	/	/	i	/	/	21µM*
O=C(/C=C/c1ccc(F)cc1)c1ccccc1Br	14	?	?	-4%	/	23µM*
O=C(c1ccc2c(c1)OCCO2)C1CCN(S(=O)(=O)c2ccccc2F)CC1	10	1%	23µM*	1%	0%	i
CC(C)(C)C(=O)Nc1nc2cc3c(cc2s1)OCO3	-1	0%	i	6%	3.3µM*	i
COc1cc(O)oc1C=Nc1ccc(C(=O)O)cc1	-6	-4%	23µM*	165%	-4%	?
COc1ccc(NC(=O)CN2C(=O)C(C)Oc3ccccc32)cc1 (configuration not stated)	6	5%	?	-1%	3%	i
Nc1ccc(/C=C/c2ccc3ncccc3c2)cc1	-14	27%	i	35%	1%	i
Cc1cc(C)c(C)c(S(=O)(=O)ON2C(=O)c3ccccc3C2=O)c1C	9	7.3µM*	i	-5%	21µM*	i
COc1ccc(-c2cn(-c3ccc(C)c(C)c3)c(=S)[nH]2)cc1OC	-21	9%	i	0%	0%	i
COc1ccc(NC(=O)Cc2ccc(-c3ccccc3)cc2)cn1	-10	?	13µM*	4%	?	?
